An excerpt weighted towards active compounds, which were near 1.6% of everything screened.
gsp antag – qHTS for Antagonists of gsp, the Etiologic Mutation Responsible for Fibrous Dysplasia/McCune-Albright Syndrome: qHTS; gsp-mutant cells, cAMP HTRF, 30 min; Potency, µM (titrated, usually from 76.9 µM), for the others: at the highest dose activity change, negative = inhibition, actives largely listed as inhibitors; 340,000 compounds, 0.4% hits; AID 624288, 2012; calls by dose curve; cell line not stated here;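 note: intracellular cAMP measured with PDE inhibitor Ro 20-1724 present during compound exposure; potency is the fitted concentration of half-maximal effect; % is set by controls: 0 for no effect and ±100 for the full control effect; nearly all actives have a fitted effect of over 65% in size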
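Cells in G418 medium, seeded 16-24 h, 37C; buffer exchange to DPBS + 1 mM CaCl2, 0.5 mM MgCl2, 0.05% BSA; cpds in DMSO + […] (300 uM stock), 30 min 37C; HTRF cAMP detection.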
RXFP1 antag – qHTS Assay for Antagonists of the Relaxin Receptor RXFP1. AID 1259400, 2018. HEK293-RXFP1, relaxin-stimulated cAMP HTRF, 30 min; stronger effect = lower value. Relaxin receptor 1 (Homo sapiens), Q9HBX9. 350,000 compounds, 0.59% hits. activity change, negative = inhibition, % at 57.5 µM;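 active = activity change of -60% or lower, but not beyond a set lower limit; inconclusive = change between -60% and -40%, or beyond the set limit; inactive = change above -40%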; note: % is set by controls: 0 for no effect and ±100 for the full control effect
Target sequence (Q9HBX9 whole entry, looked up): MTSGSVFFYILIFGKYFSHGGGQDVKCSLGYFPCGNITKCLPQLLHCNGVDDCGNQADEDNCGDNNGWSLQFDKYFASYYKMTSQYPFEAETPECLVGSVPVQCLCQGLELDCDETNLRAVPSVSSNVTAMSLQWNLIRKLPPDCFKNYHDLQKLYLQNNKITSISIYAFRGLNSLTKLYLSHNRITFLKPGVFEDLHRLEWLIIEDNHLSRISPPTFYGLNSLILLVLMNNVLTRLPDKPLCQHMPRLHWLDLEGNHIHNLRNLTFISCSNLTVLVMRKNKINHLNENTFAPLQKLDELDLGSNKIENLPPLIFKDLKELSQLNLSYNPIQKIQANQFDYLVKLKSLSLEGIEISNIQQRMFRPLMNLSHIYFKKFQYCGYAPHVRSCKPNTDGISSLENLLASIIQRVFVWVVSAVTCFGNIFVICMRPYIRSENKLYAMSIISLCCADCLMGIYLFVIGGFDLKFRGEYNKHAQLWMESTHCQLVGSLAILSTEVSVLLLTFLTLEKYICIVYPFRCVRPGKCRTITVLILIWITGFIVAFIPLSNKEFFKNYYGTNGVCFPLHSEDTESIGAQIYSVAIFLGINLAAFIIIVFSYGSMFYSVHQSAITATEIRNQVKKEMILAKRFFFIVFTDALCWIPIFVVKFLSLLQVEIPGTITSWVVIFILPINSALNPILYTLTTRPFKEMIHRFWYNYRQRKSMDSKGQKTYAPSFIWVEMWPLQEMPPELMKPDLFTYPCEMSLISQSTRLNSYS
Coupling enz – qHTS Assay for Inhibitors of Fructose-1,6-bisphosphate Aldolase from Giardia Lamblia: Coupling assay counterscreen; coupling enzyme system counterscreen, AmpLite Red fluorescence; AID 2472, 2010; 290,000 compounds, 0.67% hits; activity change, negative = inhibition, % at 58.2 µM, hits read low; in the data active = activity change below about -30%; note: % is set by controls: 0 for no effect and ±100 for the full control effect
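Activity here indicates interference with the coupling reaction, not aldolase inhibition. Compounds at 57.5 uM final met coupling enzymes for 10 min at RT; substrate and AmpLite Red detection followed, with a 525/598 nm fluorescence read after 20 min.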
RXFP1 ag – qHTS Assay for Agonists of the Relaxin Receptor RXFP1. HEK293T-RXFP1 cAMP TR-FRET, 30 min; response scale: percent of porcine relaxin response, buffer zero. Potency, µM (titrated, usually from 57.5 µM), for inactives: at the highest dose activation, hits mostly activators. 370,000 compounds, 0.3% hits. AID 2676, 2010; active = well fitted activation curve with a large enough effect; inconclusive = small, poorly fitted or top-dose-only effect; note: potency is the fitted concentration of half-maximal effect; % is set by controls: 0 for no effect and ±100 for the full control effect; nearly all actives have a fitted effect of over 60% in size
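cAMP rise read by TR-FRET after 30 min, 37C compound exposure (up to 58 uM) in RXFP1-transfected HEK293 cells with Ro 20174 present. EC50 from Hill-equation fits, with 29 nM porcine relaxin as 100% and buffer as basal.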
gsp ag – qHTS for Agonist of gsp, the Etiologic Mutation Responsible for Fibrous Dysplasia/McCune-Albright Syndrome: qHTS; gsp mutant cells, cAMP HTRF, 30 min; Potency, µM (top dose mostly 76.9 µM), for inactives: top-dose activation (cAMP increase), hits mostly activators; 340,000 compounds, 0.13% hits; AID 624287, 2012; active = well fitted activation curve with a large enough effect; inconclusive = small, poorly fitted or top-dose-only effect, or another doubt; inactive = no such curve, though single readings can be large or run the other way; cell line not stated here;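 note: phosphodiesterase inhibitor Ro 20-1724 added with compounds to block cAMP breakdown; potency is the fitted concentration of half-maximal effect; nearly all actives have a fitted effect of over 60% in size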
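Cells stably selected in G418 were plated at 2000/well, grown 16-24 hr, then given compounds in DMSO with the PDE inhibitor […] (300 uM solution added) for 30 min at 37C; cAMP was read by HTRF.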
Giardia kill – Small Molecules that selectively kill Giardia lamblia: qHTS. activity change, % at 7.66 µM, hits read low. 340,000 compounds, 0.15% hits. Giardia lamblia trophozoite viability; in the data active = activity change below about -80%; inconclusive = between about -30% and that limit;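 note: parasites exposed to compound for two days anaerobically before the ATP read; % is set by controls: 0 for no effect and ±100 for the full control effect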
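Each well holds 100 Giardia trophozoites and compound. After two days (48 hrs) at 37 deg C in anaerobic conditions, ATP is quantified by luminescence.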
Starred values were filed as active, the others as inactive; ? = inconclusive; nt = no result given; [ ] = another dose, or the depositor's remark.

SMILES	gsp antag	RXFP1 antag	Coupling enz	RXFP1 ag	gsp ag	Giardia kill
Cc1ccc2[nH]c(O)c(N=NC(=O)c3ccc(NS(=O)(=O)c4cccs4)cc3)c2c1	-33%	-3	0	0%	-145%	-12
CCCCn1c(SCC(=O)c2ccc(OCC)cc2)nc2cc(S(N)(=O)=O)ccc21	-13%	-19	-4	30%	-37%	7
Cc1cc(N/N=C/c2ccc([N+](=O)[O-])o2)nc2ccccc12	nt	-27	1	3%	20%[15.4 µM]	-82*
CC(NC(=O)C(=O)N1CCCCC1)C(c1cccs1)N1CCN(Cc2ccccc2)CC1 (stereo not given)	1%	-66*	nt	3%	?	-8
O=c1c(O)cccc2cc(O)c(O)c(O)c12	-11%	8	-36*	-3%	-18%	-21
Cc1oc(C)c2c(=O)cc(-c3ccc4c(c3)OCO4)cc(OC(=O)c3ccccc3Br)c12	nt	-21	nt	2%	nt	nt
O=C(Cc1ccc(Br)cc1)Nc1ncc([N+](=O)[O-])s1	-7%	-18	7	-4%	17%	-93*
CCCn1c(SCC(=O)Nc2ccccc2C(=O)NC2CC2)n[nH]c1=O	31%	-2	nt	15%	45µM*	2
COC(=O)c1c(NC(=O)Cc2ccccc2)sc(C)c1C	-3%	-13	3	1%	-46%	1
O=C(c1cccc2ccccc12)N1CCN(S(=O)(=O)c2ccccc2)CC1	nt	nt	nt	nt	nt	3
Cc1cc(/C=C2\SC(=S)NC2=O)c(C)[nH]1	-25%	-111*	1	1%	-5%	-7
Cn1c(SCc2ccc(C(C)(C)C)cc2)nnc1C1COc2ccccc2O1 (stereo not given)	-26%	-69*	0	-1%	29%	-7
CCOC(=O)N1CCN(S(=O)(=O)c2c(C)nc3sccn3c2=O)CC1	-3%	-5	5	?	?	-23
CC(C)NC(=O)c1ccc(C=O)cc1	nt	15	nt	nt	nt	nt
Cc1nc(C2CCCCC2)c(-c2ccc(S(N)(=O)=O)c(F)c2)o1	nt	-17	nt	nt	nt	nt
COc1cc(CNn2nnnc2N)cc(Br)c1OCC(=O)NC(C)(C)C	6%	1	1	2%	-19%	4
CCCn1c(/C=C/c2cc[n+](C)cc2)nc2ccccc21	12%	16	-6	20µM*	?	26

Source: PubChem (National Center for Advancing Translational Sciences (NCATS))
